# Out of some 69,000 compounds screened, about 8,600 (12%) showed an effect of 50% or more. Shown is part of a subset that was picked to be rich in strong results.
# Tested on: Plasmodium berghei
# Assay: Screen against P. berghei liver stage (PbLuc), transformed with Luciferase, at 10uM
# Type: functional, HepG2
# Settings: tested at 10 uM
row,Compound,INHIBITION
1,CCn1ncc(CN2CCc3c(nc(-c4cccnc4)[nH]c3=O)C2)c1C,23.3%
2,Cc1[nH]ncc1C(=O)N(CC(C)C)CC(O)c1ccc(F)cc1 (centres undefined),-12.1%
3,Cc1ncc2c(c1C(=O)O)CCN(c1ncc(F)cn1)C2,7.24%
4,Cc1cc(C(=O)NCc2ccc(F)cc2)c2c(C3CCNC3)noc2n1 (centres undefined),41.6%
5,O=C(NCCCn1cccn1)C1COCC(=O)N1Cc1ccccc1 (centres undefined),49%
6,Cn1ncc(C(=O)N2CCN(CCS(C)(=O)=O)CC2)c1Cl,30.95%
7,Cc1ncc(CNC2CC(=O)N(CCc3ccc(F)cc3)C2)n1C (centres undefined),14.5%
8,Cc1nn(C)cc1-c1ccnc(N(C)Cc2ccc(F)cc2)n1,30.1%
9,CCCn1nc(C)c(CN2CC3(CCOC3)CCC2=O)c1C (centres undefined),64.5%
10,O=C(NCc1cncc2c1CCN(C1CCOC1)C2)c1ccco1 (centres undefined),0.71%
11,CC1CCCN(Cc2ccc(CNC(=O)NCc3ccncc3)cc2)C1 (centres undefined),22.5%
12,COCCCC1(C(=O)O)CCCN(Cc2cc3c(cc2C)OCCO3)C1 (centres undefined),-31.4%
13,c1coc(CN2Cc3ccnn3CC(COCC3CC3)C2)c1 (centres undefined),-47%
14,Cn1cc(CN2CCC(F)(F)C3(CCN(c4ncccn4)C3)C2)cn1 (centres undefined),9.51%
15,CCC(C)[C@H](NC(=O)c1cc(Br)ccc1-n1cnnn1)C(=O)OC (some centres undefined),34.7%
16,O=C(c1sccc1C1CC1)N1CCCN(c2cccnn2)CC1,15.7%
17,C1CN(CC2CCOCC2)Cc2c(COCC3CC3)nnn2C1,8.03%
18,O=C(c1ccc(S(=O)(=O)NCCc2ccncc2)cc1)N1CCCC1,57.6%
19,N#Cc1cc(Cl)ccc1N1CCOC(C(N)=O)C1 (centres undefined),32.5%
20,CC(NC(=O)NCCOc1ccc(F)c(F)c1)c1nncn1C (centres undefined),0.0932%
21,CC[C@H](C)[C@@H](CO)NC(C)Cc1ccc(Cl)cc1 (some centres undefined),71.2%
22,CN(C)c1ncc(CNC2CC(=O)N(CCc3cccc(Cl)c3)C2)s1 (centres undefined),53.9%
23,O=C(O)CN1CCC(c2ccccc2)CC1,1.03%
24,COCCOc1ccc(NC(=O)C2CC(=O)N(CC3CC3)C2)cn1 (centres undefined),4.71%
25,Cc1cc(C)c(C(=O)N[C@H](C(N)=O)c2ccccc2)c(=O)[nH]1,-31.4%
26,CCO[C@H]1CC[C@H]2[C@H]1OCCN2CCOCc1ccccc1,4.98%

row,Compound,INHIBITION
1,CCc1noc(CCC(=O)N2CCC(c3ccn[nH]3)C2)n1 (centres undefined),10.97%
2,O=C(c1cscn1)N1C[C@H]2CN(Cc3nccs3)C[C@H]2C1,62.5%
3,COc1cc(C(=O)N2CCCC(CNS(C)(=O)=O)C2)ccc1C (centres undefined),7.12%
4,Cc1ccccc1C(N)c1ccncc1 (centres undefined),-1.38%
5,Cn1ccc2cc(C(=O)N3CC[C@@]4(O)CCCC[C@H]4C3)ccc21,-4.87%
6,COCCCNC(=O)Nc1c(C)cccc1C(C)C,-19.1%
7,O=S(=O)(NCc1ccccc1Cn1cncn1)N1CCCCC1,25.1%
8,Cn1cc(I)c(C(=O)NC2CCCCC2)n1,25.4%
9,N#Cc1cccc(N2CCCC(CO)(Cc3ccccc3F)C2)n1 (centres undefined),23.5%
10,Cc1cc(O)nc(C2CN(CCC(F)(F)F)CCO2)n1 (centres undefined),-6.92%
11,Fc1ccc(CNCc2cc(Br)c3c(c2)OCO3)cc1,78%
12,Cc1noc(C2CCN(Cn3cc(Cl)cn3)CC2)n1,37.9%
13,CN(C)C(=O)C1CCN(Cc2csc(C(C)(C)C)n2)CC1,56.4%
14,CCn1c(SCC(=O)N2CCOCC2)nc2cc(C)[nH]c2c1=O,2.69%
15,CNC(=O)c1ccnc(N2CCCC(COc3cccc(C)c3)C2)c1 (centres undefined),47.2%
16,OCCN1CCC(c2cncc(-c3cccc(Cl)c3)n2)CC1,23.2%
17,COc1ccc(CN2CCN(C(C)=O)CC3(CC(=O)N(C)C3)C2)cc1 (centres undefined),-7.6%
18,CCCOc1ccc2c(c1)OCC(C(=O)NC(C)Cn1ccnc1)=C2 (centres undefined),51%
19,CCNC(=O)N1CCC(n2ccc(C(F)(F)F)n2)CC1,40.6%
20,COCCN1CCN(CCS(C)(=O)=O)CC1C (centres undefined),-73.1%
21,CCn1cc(-n2cc3nc(N4CCOCC4)[nH]cc-3c2=O)cn1,-37.9%
22,COc1ccccc1CN(C)c1nccc(-c2cn(C)nc2C)n1,82.3%
23,Cc1noc(C2CCN(C(=O)c3ccc(N(C)C)nc3)CC2)n1,6.92%
24,CC1CCCCN1C(=O)c1nc2c(n1C(C)C)CCN(C(=O)C1CC1)C2 (centres undefined),-0.554%
25,COCc1nc(C(=O)NS(=O)(=O)c2cc(Br)ccc2C)cs1,8.55%
26,CS(=O)(=O)N1CCN(C(=O)c2cnn3c2OCCC3)CC1,31.6%

row,Compound,INHIBITION
1,c1ccc(OCCCNCCn2cccn2)cc1,38.7%
2,CN(C)c1ncnc2c1CCN(S(=O)(=O)c1ccccc1C(F)(F)F)C2,30.3%
3,Cc1nnc(CN2C[C@@H]3CC[C@H]2CN(C2Cc4ccccc4C2)C3)o1,66.1%
4,O=C1COC2(CCN(C(=O)c3ccoc3)CC2)CN1Cc1ccccn1,-33.9%
5,C=C(C)COc1ccccc1CNCCc1cc(O)nc(C)n1,7.65%
6,CCc1nc(CCNC(=O)C2CCOC2)sc1C (centres undefined),56.8%
7,Cc1cnn(CC2CCCCN2c2ncnc3ccccc23)c1 (centres undefined),-34.6%
8,O=C(c1cnc2ccccn12)N1CCCC(c2ccn[nH]2)C1 (centres undefined),-0.71%
9,Cc1cc(NC(=O)CCn2cncn2)no1,44.3%
10,O=C(c1ncc[nH]1)N1CCC(n2cc(-c3ccccn3)nn2)CC1,6.88%
11,CN1C(=O)CC(C(=O)O)C12CCN(Cc1cc(Cl)ccc1F)CC2 (centres undefined),50.5%
12,CC(C)n1cc(C(=O)NC2CCS(=O)(=O)C2)c2ccccc2c1=O (centres undefined),11.1%
13,Cc1cccc(C)c1Oc1ncccc1CNC(=O)C1COC(=O)N1 (centres undefined),53.8%
14,O=C(CCN1CCCC1=O)Nc1cnn(-c2ccccc2Cl)c1,-46.4%
15,CN(C)c1nc(N)nc(CN2CCC(c3ccccc3)CC2)n1,67.8%
16,O=C(NCc1ccco1)N1CCOC(c2ccccc2Cl)C1 (centres undefined),8.12%
17,CN(C)C(CNC(=O)OCC(F)(F)F)c1ccsc1 (centres undefined),44.3%
18,CSCC(=O)N1CCCCC1Cn1cc(C)cn1 (centres undefined),-5.25%
19,COCCn1c(CN2CCCCO2)cnc1S(=O)(=O)CC1CCCCC1,-2.13%
20,Cc1ccsc1CN(C)CCc1scnc1C,46.9%
21,Cc1cc(NC(=O)CN2CCC(N(C)Cc3ncc(C)o3)C2)n(C)n1 (centres undefined),-29.9%
22,CN(C)C(=O)c1cnn2c1OCCC2,60.6%
23,CCOCCOC(C)C(=O)Nc1ccc2ccn(CC(=O)NC)c2c1 (centres undefined),13.9%
24,O=C(Nc1ccccn1)c1ccc(F)c(S(=O)(=O)NC2CC2)c1,4.34%
25,Cc1cnc(CCNC(Cc2ccncc2)C(F)(F)F)s1 (centres undefined),11.7%
26,O=C(NCc1nnc2n1CCCCC2)N1CCc2ccccc2C1,41.2%

row,Compound,INHIBITION
1,O=C(c1ccc2nccn2c1)N1CCCC1c1noc(C2CC2)n1 (centres undefined),52.3%
2,Cc1cc(CN2C[C@@H]3CC[C@H]2CN(C2Cc4ccccc4C2)C3)on1,64.5%
3,CCCS(=O)(=O)CC(=O)N1CCCC1c1noc(C2CC2)n1 (centres undefined),97.2%
4,CCn1cc2c(n1)CN(S(=O)(=O)c1cn(C)cn1)CC2COC (centres undefined),-18.5%
5,COc1ccc(C(=O)C2CCCN(Cc3ccncc3)C2)cc1OC (centres undefined),63%
6,Cc1cc(O)nc(C2CCN(C(=O)CO)CC2)n1,30.55%
7,Cc1cc(C)c(CNC(=O)N2CCN(c3ccncc3)CC2)c(=O)[nH]1,-21.45%
8,Cc1ccc(C(=O)N2CC[C@@]3(O)CCN(C(=O)N(C)C)C[C@H]3C2)cc1Cl,62.8%
9,Cc1cnn(CCNCc2ccc(OCc3noc(C)n3)cc2)c1,66.3%
10,COc1ccc(C(=O)N2CC[C@@]3(O)CCCC[C@H]3C2)cc1OC,44.3%
11,CCC(CC)C(O)CNC(=O)Nc1cc(C)nn1C (centres undefined),11.6%
12,Cc1ccc(CN2CCC(F)(F)C3(CCN(c4cnccn4)C3)C2)o1 (centres undefined),35.1%
13,NC(=O)N1C[C@H]2CN(Cc3nccs3)C[C@H]2C1,14.8%
14,CS(=O)(=O)C1CCN(S(=O)(=O)c2ccc(F)c(F)c2)C1 (centres undefined),21.2%
15,CO[C@H]1CCN(Cc2c(C)noc2C)[C@@H]2CN(Cc3cccnc3)C[C@H]12,28.5%
16,Cc1cc(O)nc(C2CN(CC3(O)CCOCC3)CCO2)n1 (centres undefined),-34.6%
17,CN(C)C(=O)N1CC[C@]2(O)CCN(C(=O)c3ccc(C#N)nc3)C[C@@H]2C1,42.4%
18,Cc1cnn(CC2CCCCN2c2nn3cc(C)nc3s2)c1 (centres undefined),-23.9%
19,CN(CCNC(=O)NCc1ccsc1)C1CCCC1,-43.5%
20,CCOC(=O)c1sc2ccsc2c1CNS(C)(=O)=O,7.925%
21,O=C(CSCC1CC1)N1CCC2(CCCN(C3CCOCC3)C2=O)C1 (centres undefined),1.48%
22,Cc1cc(NC(=O)C2CCCN(C(=O)NCC(C)C)C2)ccn1 (centres undefined),-15.8%
23,CN(C)C(=O)N1C[C@@H]2CC[C@H]1CN(C1Cc3ccccc3C1)C2,-57.9%
24,Cc1cnn(CCNCc2ccc(OCc3ccccn3)cc2)c1,34.6%
25,CC(C)CCS(=O)(=O)N1CCCC(c2nncn2C(C)C)C1 (centres undefined),44.9%
26,Cc1c(NCCO)cccc1OC1CCCC1,-64.6%

# — ChEMBL document CHEMBL4513216, “Probing the Open Global Health Chemical Diversity Library for Multistage-Active Starting Points for Next-Generation Antimalarials” (ACS Infect Dis, 2020)
